ADAM17 inh: ADAM17 inhibitors, primary screen, biochemical, QFRET | Disintegrin and metalloproteinase domain-containing protein 17 (Homo sapiens), P78536 | AID 720648, 2013 | 370,000 tested, 0.83% active | recombinant ADAM17, EDANS/DABCYL FRET peptide cleavage | inhibition, % at 6.95 µM;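 active means inhibition above the mean of compounds lying between control limits plus 3 SD, set per campaign, cut at about 8.5% in these data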;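 further: 0% = DMSO-only wells as the low control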
PLCb3 inh: human PLC-beta3 inhibitors, primary screen, biochemical, fluorescence; 1-phosphatidylinositol 4,5-bisphosphate phosphodiesterase beta-3 (Homo sapiens), Q01970; Purified PLC-beta3, fluorogenic substrate; inhibition, % at 12.2 µM; 370,000 tested, 0.18% active; in the data active means inhibition above about 11%;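 further: 0% = median of compound wells on plate and 100% = full blocker control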
Rce1 inh: yeast Rce1p protease inhibitors, primary screen, biochemical, fluorescence, cell-free homogeneous; CAAX prenyl protease 2 (Saccharomyces cerevisiae (strain ATCC 204508 / S288c)), Q03530; yeast membranes, quenched prenylated peptide cleavage fluorescence; calls only; 290,000 tested, 0.27% active; AID 2563, 2010;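 active means fall in fluorescence gain of 50% or more versus controls, with final raw signal at or below 3038400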;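 further: plate controls were neutral control wells for no effect and wells lacking membranes for full effect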
Target sequence (Q03530 whole entry, looked up): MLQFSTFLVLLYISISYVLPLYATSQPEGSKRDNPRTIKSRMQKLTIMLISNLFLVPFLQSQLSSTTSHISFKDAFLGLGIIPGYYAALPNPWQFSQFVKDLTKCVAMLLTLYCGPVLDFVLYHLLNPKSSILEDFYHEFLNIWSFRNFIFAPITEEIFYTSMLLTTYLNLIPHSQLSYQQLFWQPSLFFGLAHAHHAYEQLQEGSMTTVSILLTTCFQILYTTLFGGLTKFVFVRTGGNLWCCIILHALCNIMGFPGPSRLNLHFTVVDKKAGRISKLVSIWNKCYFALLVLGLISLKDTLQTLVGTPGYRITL
PLCg1 inh: PLC-gamma1 enzyme inhibitors, primary screen, biochemical, fluorescence, purified enzyme; fluorogenic substrate; inhibition, % at 12.2 µM; 370,000 tested, 0.84% active; in the data active means inhibition above about 9.5%
ADAM10 inh: human ADAM10 inhibitors, primary screen, biochemical, QFRET, HTS. Disintegrin and metalloproteinase domain-containing protein 10 (Homo sapiens), O14672. recombinant ADAM10, EDANS/DABCYL FRET peptide cleavage, 3 h. inhibition, % at 7 µM. 370,000 tested, 0.62% active. AID 720582, 2013;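 active means inhibition above a per-campaign cutoff equal to the mean of compounds falling between control-based bounds plus 3 SD, cut at about 20% in these data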;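 further: 0% = DMSO wells while the 100% control is not disclosed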
ADAM10 ctr: ADAM10 inhibitors, counter-screen for ADAM17 exosite inhibitor project, biochemical, FRET, human ADAM10; shares compounds with ADAM17 inh; recombinant ADAM10, EDANS/DABCYL FRET peptide cleavage, 3 h; inhibition, % at 6.95 µM; 2,900 tested, 47% active; AID 743256, 2014;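 active means mean inhibition over the triplicate runs exceeds the activity threshold set in the earlier primary screen, cut at about 20% in these data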;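 further: 0% = DMSO wells and 100% = marimastat wells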
ADAM17 confirm: ADAM17 inhibitors, hit retest, confirmation, biochemical, QFRET peptide cleavage. 2,900 tested, 65% active. inhibition, % at 6.95 µM. recombinant ADAM17, EDANS/DABCYL QFRET peptide cleavage. shares compounds with ADAM17 inh;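 active means mean inhibition across replicates above the hit cutoff set in the primary screen, cut at about 8.5% in these data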;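 further: 0% = DMSO wells and 100% = marimastat wells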
Numbers without * were called inactive; i = inactive; / = no result given. This is a sample that favours compounds with a hit; in the whole collection about 2.1% have one here.

SMILES | ADAM17 inh | PLCb3 inh | Rce1 inh | PLCg1 inh | ADAM10 inh | ADAM10 ctr | ADAM17 confirm
CCO[C@H]1OC(C(=O)NCc2nc3ccccc3[nH]2)=C[C@@H](c2csc3ccccc23)[C@@H]1CCCO | 12.4* | 2.1 | i | 1.5 | 11.8 | 6.2 | 5.7
Cc1cccc(N2CCN(S(=O)(=O)c3ccc4c(c3)C(C)(C)C(=O)N4C)CC2)c1C | 8.8* | -1.9 | i | 5.8 | 19.6 | 2.8 | 8.0
COCCNc1nc(N)c([N+](=O)[O-])c(NCc2ccccc2)n1 | 0.3 | 0.0 | i | 7.4 | -1.9 | / | /
C=CCn1c(COc2ccc(C)cc2)nnc1SCC(=O)Nc1ccc(Oc2ccccc2)cc1 | 4.7 | -0.8 | / | -2.9 | 1.2 | / | /
COc1ccc(NC(=O)C2CC2(Cl)Cl)cc1S(=O)(=O)N1CCCCC1 (stereo unspecified) | -3.3 | 4.2 | / | 0.1 | -6.4 | / | /
COc1ccc(C(=O)COC(=O)C(CCCCN2C(=O)C3C4C=CC(C4)C3C2=O)N2C(=O)C3C4C=CC(C4)C3C2=O)cc1 (stereo unspecified) | 9.3* | -2.6 | i | -2.0 | 7.9 | -2.6 | 5.0
CC(C)c1c(C(=O)N/N=C/c2ccc(C(F)(F)F)cc2)nnn1-c1nonc1N | 9.8* | -1.3 | i | 5.5 | 17.5 | 22.4* | 13.8*
O=C(COC(=O)c1ccccc1)Nc1cc(Cl)ccc1Oc1ccccc1 | 1.2 | -2.8 | i | -1.9 | 4.4 | / | /
Cc1ccc(C(=O)NCCNc2ccc([N+](=O)[O-])cc2C(F)(F)F)cc1 | 8.8* | -36.3 | i | 3.6 | 14.5 | 20.1* | 12.1*
CCN(CC)c1ccc(NC(=O)/C=C/c2cc(Br)ccc2OC)cc1 | 10.2* | -11.0 | i | -9.6 | 12.2 | 27.4* | 19.6*
CC(C)C(NC(=O)c1ccc(Cl)cc1Cl)C(=O)NCCc1ccccn1 (stereo unspecified) | -5.8 | -5.7 | / | -1.6 | 0.0 | / | /
CCCCCC(CC(=O)NO)C(=O)NC(C(=O)N1CCCC1CO)C(C)C (stereo unspecified) | 51.1* | 2.5 | / | 1.3 | / | / | 63.7*
COc1ccc(CC(N)c2csc(NC(=O)NCCc3ccc(OC)c(OC)c3)n2)cc1 (stereo unspecified) | 1.2 | 2.8 | / | 1.2 | -2.0 | / | /
CCOC(=O)c1ccc(N=Cc2cnc(N)nc2N)cc1 | 0.4 | 3.1 | / | 0.1 | -1.8 | / | /
Cc1ccc(S(=O)(=O)N(CC(=O)NC2CCC(C)CC2)c2cc(C)cc(C)c2)cc1 (stereo unspecified) | 1.1 | 3.9 | / | 0.9 | 0.1 | / | /
Cc1ccc(S(=O)(=O)N2CCCC(C(=O)Nc3c(C)n(C)n(-c4ccccc4)c3=O)C2)cc1 (stereo unspecified) | -0.1 | 2.2 | / | 1.5 | 0.5 | / | /
Cc1cc(C)c(S(=O)(=O)Nc2ccc3c4c(cccc24)CC3)c(C)c1 | 9.3* | -7.6 | i | -1.2 | 13.6 | 17.3 | 11.7*
COc1ccc(Br)cc1/C=C/C(=O)Nc1c(C)cccc1C | 9.8* | -0.5 | i | 8.3 | -6.5 | -15.8 | -0.5
Cc1ccc(SCC(=O)OCC(=O)NCc2ccco2)cc1 | 9.2* | -4.4 | / | 5.7 | -4.4 | 7.7 | 4.0
Cn1cnc(S(=O)(=O)N2CCCCC2c2cc(C(=O)Nc3ccccc3Cl)no2)c1 (stereo unspecified) | 1.8 | 4.6 | / | 0.8 | 4.1 | / | /
N/C(=N\N=C\c1ccc(O)cc1)c1nonc1N | 10.5* | 9.1 | i | 10.7* | 14.3 | 16.7 | 9.2*
CC(=O)C[C@H](O)CC(=O)[C@@H]1OC(=O)CCCCC/C=C/Cc2ccccc21 | 8.8* | 3.9 | / | 5.4 | 12.7 | 0.9 | -1.3
Oc1ccccc1-c1cc(-c2ccccc2Cl)[nH]n1 | 9.5* | -0.6 | i | -2.8 | 14.2 | 23.9* | 11.8*
Cc1c(C=O)c2ccccn2c1C(=O)c1ccc(F)cc1 | 10.1* | -36.5 | i | -15.3 | 12.1 | -4.2 | 2.6
